Here are results for six molecules from article PMC12136788.

In all, about 5,800 sequences were measured (“enrichment r”: median about 0.54, highest 2% from about 16 on). Only a selection was taken, and the highest values are over-represented in it overall.

The labels stand for the following.
B1: chr11:46542767:46542868:-|CDS|ENSG00000110497|msi1|total|mutant (ssRNA)
RNA: GGGAGUUCUACAGUCCGACGAUCAACACGCUCCGCAACCUCAGUCUGGGUCCUACCCGCCGCUCUUUGGGAGGGCCUCUGUCCCGCCACCCUUCCCGGUAUCACCGAGAAACCGCUCCUGGGUUGACAGGAUCUGAGUGGACCCAACAGAGGAUUGAGCAUCA
B2: chrX:21994482:21994713:+|3pUTR|ENSG00000102172|msi1|total|mutant (ssRNA)
RNA: GGGAGUUCUACAGUCCGACGAUCCAGCUGAAGGAUGGUCCGACAGCACAGCGAAGACUGCUAAAUGCACUGACCCCCCCCAUCCGAAUGUGAUUUUUGUUCCUUUUUAUUUCUCUGUGGGCUUUUGUUUUUGUUUUUGUUUUGCAACAGAGGAUUGAGCAUCA
B3: chr19:41261474:41261596:+|3pUTR|ENSG00000167601|msi1|total|mutant (ssRNA)
RNA: GGGAGUUCUACAGUCCGACGAUCUCUAAAGGUCCACAGGUCCCGACUAUCCGGUGCAAUUUCAAGGUUCUAACCCUAUACUGCCGUAUUCUUUGGGGUGCCCCUCUCCUUCUCCGCUAUCAUUGCUUCCUCCUCCCCAACUGUCAACAGAGGAUUGAGCAUCA
B4: ENSG00000198589:be:win_4151|CDS|ENSG00000198589|bound_else_gene|NA|bound_elsewhere_windowed (ssRNA)
RNA: GGGAGUUCUACAGUCCGACGAUCCGGCUACACAUGAACUGGAAAAUAUUGAACCUACUCAAGGCCUUUCAAUAGAAGCCUCUGUGACAUUUUUGCAGAGGCUAAUUAGCCUUGUGGAUGUGCUUAUAUUUGCAAGUUCUCUUGCAACAGAGGAUUGAGCAUCA
B5: ENSG00000198589:be:win_9651|3pUTR|ENSG00000198589|bound_else_gene|NA|bound_elsewhere_windowed (ssRNA)
RNA: GGGAGUUCUACAGUCCGACGAUCCUUCAAGUGGUCCCUCUUUUUUUCCUACACACUCAGCUCUUCUCUAAAAGCAAGGAUUUGGAAUGAACAAUUCAGUUUGACAGAAAAAGCUGAAUAAAAUGGCAUCUGUAAUUGAAUUGUCAACAGAGGAUUGAGCAUCA
B6: chr13:20822168:20822271:-|CDS|ENSG00000132953|unk|total|mutant (ssRNA)
RNA: GGGAGUUCUACAGUCCGACGAUCUCGAAAAAUCAGAGAAGAUUCAGAUAUGGCACAAGAUUCUCUGCAGUGCCUUGCCCAGUCCGCUUCUCUUCAUGGACCCAUCUUCCCAGAUGAAGGAUCACAAGUUGAUUAUCCCGCACACAACAGAGGAUUGAGCAUCA

MSI1 full-length, sequence (Q61474 whole entry): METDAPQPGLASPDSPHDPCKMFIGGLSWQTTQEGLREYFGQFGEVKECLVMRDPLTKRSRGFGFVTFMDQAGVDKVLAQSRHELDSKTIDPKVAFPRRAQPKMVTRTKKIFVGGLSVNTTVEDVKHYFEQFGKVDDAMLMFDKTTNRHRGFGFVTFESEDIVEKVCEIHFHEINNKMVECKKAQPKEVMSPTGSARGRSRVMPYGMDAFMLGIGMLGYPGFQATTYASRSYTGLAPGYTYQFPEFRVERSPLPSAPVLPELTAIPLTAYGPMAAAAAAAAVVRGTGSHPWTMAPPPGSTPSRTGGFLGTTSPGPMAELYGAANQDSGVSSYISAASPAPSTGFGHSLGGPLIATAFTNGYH

This assay has as its target MSI1 full-length (mouse, UniProt Q61474 1-362). Kind of assay: nsRBNS (natural sequence RNA bind-n-seq); RBNS binding buffer (assumed for nsRBNS): 25 mM Tris pH 7.5, 150 mM KCl, 3 mM MgCl2, 0.01% Triton X-100, 500 ug/ml BSA, 20 U/ml SUPERase-In, 4 C; UNK is unkempt and MSI1 is Musashi-1; names of the RNAs are library labels; protein concentration not given here; high values mean tight binding.
B1 yielded a binding signal of 0.529 enrichment R.

As to B2, the binding signal was 0.697 enrichment R.

In turn, B3 returned a binding signal of 0.848 enrichment R.

On to B4, for which the binding signal is 0.181 enrichment R.

Turning to B5, the binding signal is 0.318 enrichment R.

As to B6, the binding signal is 0.303 enrichment R.
